# According to paper PMC7862700, “An all-to-all approach to the identification of sequence-specific readers for epigenetic DNA modifications on cytosine”:
# Legend:
# Experiment in all cases: DAPPL (digital affinity profiling via proximity ligation, sequencing); 10 mM Tris-HCl pH 7.5, 50 mM NaCl, 1 mM DTT, 4% glycerol, room temperature, 30 min; GST-TFs on glutathione beads, 16-mer random dsDNA library, 0.1% formaldehyde crosslink after washing; high values mean tight binding
# FLI1 = target: T1, FLI1 (Homo sapiens, UniProt Q01543 1-452); settings: protein: recombinant; tags: N-terminal GST; dsDNA, one strand shown
# T1 sequence: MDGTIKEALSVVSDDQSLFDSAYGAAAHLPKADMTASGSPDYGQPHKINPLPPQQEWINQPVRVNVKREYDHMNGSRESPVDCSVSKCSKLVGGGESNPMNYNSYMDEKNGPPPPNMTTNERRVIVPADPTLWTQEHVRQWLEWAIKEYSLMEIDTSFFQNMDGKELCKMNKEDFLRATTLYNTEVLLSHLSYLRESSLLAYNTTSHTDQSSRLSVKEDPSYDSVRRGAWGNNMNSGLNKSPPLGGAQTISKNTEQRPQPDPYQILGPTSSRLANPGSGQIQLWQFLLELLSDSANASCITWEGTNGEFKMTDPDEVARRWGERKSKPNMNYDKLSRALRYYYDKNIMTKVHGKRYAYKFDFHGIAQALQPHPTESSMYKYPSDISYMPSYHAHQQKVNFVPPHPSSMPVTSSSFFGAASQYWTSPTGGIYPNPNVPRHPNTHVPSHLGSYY
# How it was run: (§1)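 Pools of DNA-barcoded human transcription factors, expressed in yeast as GST fusions on glutathione beads and combined with a tag-only sample, were incubated with 200 nmole of a 16-mer random double-stranded DNA library. Incubation took 30 min at room temperature in Tris/NaCl/DTT/glycerol buffer and was followed by washing, 0.1% formaldehyde crosslinking, proximity ligation (BsaI/T4 ligase, 1 h, 37 °C), PCR amplification and sequencing on an Illumina NextSeq500. Binding signal is the ratio of a hexamer's read frequency for a factor to its frequency for the tag-only sample.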
# ELK1 = target: T2, ELK1 (Homo sapiens, UniProt P19419 1-428); settings: protein: recombinant; tags: N-terminal GST; dsDNA, one strand shown
# T2 sequence: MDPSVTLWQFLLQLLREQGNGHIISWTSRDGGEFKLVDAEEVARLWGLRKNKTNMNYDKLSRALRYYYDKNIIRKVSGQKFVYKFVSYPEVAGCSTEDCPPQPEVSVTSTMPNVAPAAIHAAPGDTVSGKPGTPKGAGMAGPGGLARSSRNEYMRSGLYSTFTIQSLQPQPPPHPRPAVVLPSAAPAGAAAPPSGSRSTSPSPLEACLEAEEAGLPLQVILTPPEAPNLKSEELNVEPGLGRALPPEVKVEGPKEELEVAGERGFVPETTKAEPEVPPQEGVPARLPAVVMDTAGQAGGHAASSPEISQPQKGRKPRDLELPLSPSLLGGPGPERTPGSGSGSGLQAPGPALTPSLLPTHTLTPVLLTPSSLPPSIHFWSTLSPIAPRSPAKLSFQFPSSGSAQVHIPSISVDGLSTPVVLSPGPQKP
# How it was run: as §1
# GABPA = target: T3, GABPA (Homo sapiens, UniProt Q06546 1-454); settings: protein: recombinant; tags: N-terminal GST; dsDNA, one strand shown
# T3 sequence: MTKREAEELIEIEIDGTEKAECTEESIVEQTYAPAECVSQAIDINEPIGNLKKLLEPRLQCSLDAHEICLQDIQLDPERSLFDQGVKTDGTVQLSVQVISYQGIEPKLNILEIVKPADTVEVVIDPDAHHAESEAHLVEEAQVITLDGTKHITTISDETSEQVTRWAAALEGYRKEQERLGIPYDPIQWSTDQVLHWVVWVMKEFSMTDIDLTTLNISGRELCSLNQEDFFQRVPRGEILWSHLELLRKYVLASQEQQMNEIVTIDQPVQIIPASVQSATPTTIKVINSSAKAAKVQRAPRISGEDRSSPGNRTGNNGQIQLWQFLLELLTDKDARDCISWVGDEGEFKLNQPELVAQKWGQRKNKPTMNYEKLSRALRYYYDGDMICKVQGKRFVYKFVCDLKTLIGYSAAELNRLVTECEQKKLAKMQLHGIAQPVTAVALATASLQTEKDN
# How it was run: as §1
# ERG = target: T4, ERG (Homo sapiens, UniProt P11308 1-479); settings: protein: recombinant; tags: N-terminal GST; dsDNA, one strand shown
# T4 sequence: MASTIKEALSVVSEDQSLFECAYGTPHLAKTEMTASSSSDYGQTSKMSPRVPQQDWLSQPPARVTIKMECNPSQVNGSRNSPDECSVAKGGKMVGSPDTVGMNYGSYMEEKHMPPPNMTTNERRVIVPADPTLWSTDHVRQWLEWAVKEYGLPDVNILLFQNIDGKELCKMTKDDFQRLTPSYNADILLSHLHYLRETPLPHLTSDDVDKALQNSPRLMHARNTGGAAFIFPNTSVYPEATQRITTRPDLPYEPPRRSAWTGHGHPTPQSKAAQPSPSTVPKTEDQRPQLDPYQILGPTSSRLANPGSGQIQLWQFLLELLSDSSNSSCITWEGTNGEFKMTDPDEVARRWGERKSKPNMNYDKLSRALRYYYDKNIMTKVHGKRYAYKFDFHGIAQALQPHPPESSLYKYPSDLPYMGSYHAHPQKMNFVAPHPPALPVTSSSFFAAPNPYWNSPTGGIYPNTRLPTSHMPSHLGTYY
# How it was run: as §1
# ELF1 = ELF1 (Homo sapiens, UniProt P32519 1-619); settings: protein: recombinant; tags: N-terminal GST; dsDNA, one strand shown
# Chain of ELF1 (P32519 whole entry): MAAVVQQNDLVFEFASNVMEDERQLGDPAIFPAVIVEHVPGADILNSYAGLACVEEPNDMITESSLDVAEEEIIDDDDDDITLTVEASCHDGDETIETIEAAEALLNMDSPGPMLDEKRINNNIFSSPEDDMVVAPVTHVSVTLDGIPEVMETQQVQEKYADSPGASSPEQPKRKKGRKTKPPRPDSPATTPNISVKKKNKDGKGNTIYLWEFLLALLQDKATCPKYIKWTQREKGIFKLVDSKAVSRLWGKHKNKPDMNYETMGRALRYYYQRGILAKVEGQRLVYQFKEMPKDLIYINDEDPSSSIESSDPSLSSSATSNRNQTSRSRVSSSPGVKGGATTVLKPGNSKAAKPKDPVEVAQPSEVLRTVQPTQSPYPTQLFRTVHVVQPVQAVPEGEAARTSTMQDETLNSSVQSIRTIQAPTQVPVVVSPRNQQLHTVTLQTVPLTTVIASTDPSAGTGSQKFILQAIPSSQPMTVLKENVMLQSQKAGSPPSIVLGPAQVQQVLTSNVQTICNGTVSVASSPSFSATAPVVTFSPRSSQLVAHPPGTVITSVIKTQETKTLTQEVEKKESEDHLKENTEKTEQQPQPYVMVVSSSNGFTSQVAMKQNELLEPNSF
# How it was run: as §1
# EHF = target: T5, EHF (Homo sapiens, UniProt Q9NZC4 1-300); settings: protein: recombinant; tags: N-terminal GST; dsDNA, one strand shown
# T5 sequence: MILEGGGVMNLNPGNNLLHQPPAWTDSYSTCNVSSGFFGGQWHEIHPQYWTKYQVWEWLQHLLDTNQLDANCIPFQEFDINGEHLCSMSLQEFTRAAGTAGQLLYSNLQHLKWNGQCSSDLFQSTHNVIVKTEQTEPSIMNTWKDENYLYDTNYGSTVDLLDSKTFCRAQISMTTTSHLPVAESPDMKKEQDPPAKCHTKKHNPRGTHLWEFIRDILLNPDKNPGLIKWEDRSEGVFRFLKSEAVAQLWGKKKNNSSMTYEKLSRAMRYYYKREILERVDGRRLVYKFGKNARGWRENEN
# How it was run: as §1
# SPI1 = SPI1 (Homo sapiens, UniProt P17947 1-270); settings: protein: recombinant; tags: N-terminal GST; dsDNA, one strand shown
# How it was run: as §1
# SPIB = SPIB (Homo sapiens, UniProt Q01892 1-262); settings: protein: recombinant; tags: N-terminal GST; dsDNA, one strand shown
# Chain of SPIB (Q01892 whole entry): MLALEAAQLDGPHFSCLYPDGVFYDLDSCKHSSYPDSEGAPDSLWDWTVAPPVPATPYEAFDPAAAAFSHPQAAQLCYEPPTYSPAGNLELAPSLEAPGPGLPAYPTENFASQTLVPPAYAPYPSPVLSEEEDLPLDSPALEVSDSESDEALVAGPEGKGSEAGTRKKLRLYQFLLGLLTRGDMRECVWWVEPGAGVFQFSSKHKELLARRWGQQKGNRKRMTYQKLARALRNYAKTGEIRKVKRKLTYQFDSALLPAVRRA
# How it was run: as §1
# FEV = target: T6, FEV (Homo sapiens, UniProt Q99581 1-238); settings: protein: recombinant; tags: N-terminal GST; dsDNA, one strand shown
# T6 sequence: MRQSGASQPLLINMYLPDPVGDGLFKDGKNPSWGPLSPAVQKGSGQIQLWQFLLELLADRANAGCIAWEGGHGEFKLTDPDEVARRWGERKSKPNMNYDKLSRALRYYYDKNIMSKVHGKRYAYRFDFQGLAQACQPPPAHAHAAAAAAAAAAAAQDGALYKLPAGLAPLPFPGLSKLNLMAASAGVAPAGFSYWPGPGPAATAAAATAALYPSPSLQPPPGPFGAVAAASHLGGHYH
# How it was run: as §1
# ETV5 = ETV5 (Homo sapiens, UniProt P41161 1-510); settings: protein: recombinant; tags: N-terminal GST; dsDNA, one strand shown
# Chain of ETV5 (P41161 whole entry): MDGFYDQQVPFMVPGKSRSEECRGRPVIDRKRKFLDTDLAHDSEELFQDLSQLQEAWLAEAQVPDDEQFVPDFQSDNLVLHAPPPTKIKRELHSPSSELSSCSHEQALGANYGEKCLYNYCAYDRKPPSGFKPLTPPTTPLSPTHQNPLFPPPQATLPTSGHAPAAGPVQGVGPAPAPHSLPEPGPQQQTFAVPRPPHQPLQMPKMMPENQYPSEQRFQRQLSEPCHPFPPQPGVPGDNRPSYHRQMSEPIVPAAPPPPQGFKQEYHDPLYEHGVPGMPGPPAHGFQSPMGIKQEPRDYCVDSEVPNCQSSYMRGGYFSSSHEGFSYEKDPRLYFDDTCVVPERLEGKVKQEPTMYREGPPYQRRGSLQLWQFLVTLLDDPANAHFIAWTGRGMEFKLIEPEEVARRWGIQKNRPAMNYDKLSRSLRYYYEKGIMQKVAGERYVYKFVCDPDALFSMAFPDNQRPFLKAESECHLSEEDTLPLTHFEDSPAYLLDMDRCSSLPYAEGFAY
# How it was run: as §1
# HSF1 = HSF1 (Homo sapiens, UniProt Q00613 1-529); settings: protein: recombinant; tags: N-terminal GST; chain copies: 3; dsDNA, one strand shown
# Chain of HSF1 (Q00613 whole entry): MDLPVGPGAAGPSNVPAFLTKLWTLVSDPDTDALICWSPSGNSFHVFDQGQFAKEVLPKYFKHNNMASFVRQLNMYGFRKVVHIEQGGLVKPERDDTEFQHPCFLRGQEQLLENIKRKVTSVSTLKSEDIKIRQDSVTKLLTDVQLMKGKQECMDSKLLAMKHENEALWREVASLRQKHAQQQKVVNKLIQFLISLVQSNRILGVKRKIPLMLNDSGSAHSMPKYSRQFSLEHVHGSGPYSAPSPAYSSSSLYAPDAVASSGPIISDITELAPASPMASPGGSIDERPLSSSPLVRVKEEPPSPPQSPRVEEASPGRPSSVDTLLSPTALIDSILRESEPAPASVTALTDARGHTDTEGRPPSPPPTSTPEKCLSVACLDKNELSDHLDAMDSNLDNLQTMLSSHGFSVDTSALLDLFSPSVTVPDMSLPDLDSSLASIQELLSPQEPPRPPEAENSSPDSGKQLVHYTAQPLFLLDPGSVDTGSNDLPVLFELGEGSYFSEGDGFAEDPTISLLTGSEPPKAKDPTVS
# How it was run: as §1
# SPIC = target: T7, SPIC (Homo sapiens, UniProt Q8N5J4 1-248); settings: protein: recombinant; tags: N-terminal GST; dsDNA, one strand shown
# T7 sequence: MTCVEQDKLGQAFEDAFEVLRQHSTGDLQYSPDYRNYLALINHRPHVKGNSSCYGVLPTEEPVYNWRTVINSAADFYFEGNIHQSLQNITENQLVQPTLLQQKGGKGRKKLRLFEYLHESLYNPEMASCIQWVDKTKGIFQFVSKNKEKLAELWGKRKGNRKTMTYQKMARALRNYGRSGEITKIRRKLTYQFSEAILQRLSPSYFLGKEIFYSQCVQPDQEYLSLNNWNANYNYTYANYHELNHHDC
# How it was run: as §1
# ELF4 = ELF4 (Homo sapiens, UniProt Q99607 1-663); settings: protein: recombinant; tags: N-terminal GST; dsDNA, one strand shown
# Chain of ELF4 (Q99607 whole entry): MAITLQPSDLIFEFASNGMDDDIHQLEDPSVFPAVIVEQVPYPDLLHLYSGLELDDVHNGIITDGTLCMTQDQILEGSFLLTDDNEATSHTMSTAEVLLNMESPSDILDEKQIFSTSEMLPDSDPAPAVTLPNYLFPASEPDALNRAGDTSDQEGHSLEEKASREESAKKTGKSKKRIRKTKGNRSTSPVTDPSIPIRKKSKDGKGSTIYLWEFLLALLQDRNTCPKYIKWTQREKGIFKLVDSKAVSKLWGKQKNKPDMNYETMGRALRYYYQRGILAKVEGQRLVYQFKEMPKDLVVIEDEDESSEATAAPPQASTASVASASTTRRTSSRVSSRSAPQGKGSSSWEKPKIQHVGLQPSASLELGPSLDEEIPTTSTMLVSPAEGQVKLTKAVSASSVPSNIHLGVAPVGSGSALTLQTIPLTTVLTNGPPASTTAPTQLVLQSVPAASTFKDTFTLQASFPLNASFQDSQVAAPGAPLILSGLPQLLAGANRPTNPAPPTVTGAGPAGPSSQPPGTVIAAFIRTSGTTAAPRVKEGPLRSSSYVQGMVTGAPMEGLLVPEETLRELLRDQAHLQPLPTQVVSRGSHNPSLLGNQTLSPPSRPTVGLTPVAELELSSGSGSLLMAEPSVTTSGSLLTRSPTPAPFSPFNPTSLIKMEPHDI
# How it was run: as §1
# ELK4 = target: T8, ELK4 (Homo sapiens, UniProt P28324-2 1-405); settings: protein: recombinant; tags: N-terminal GST; dsDNA, one strand shown
# T8 sequence: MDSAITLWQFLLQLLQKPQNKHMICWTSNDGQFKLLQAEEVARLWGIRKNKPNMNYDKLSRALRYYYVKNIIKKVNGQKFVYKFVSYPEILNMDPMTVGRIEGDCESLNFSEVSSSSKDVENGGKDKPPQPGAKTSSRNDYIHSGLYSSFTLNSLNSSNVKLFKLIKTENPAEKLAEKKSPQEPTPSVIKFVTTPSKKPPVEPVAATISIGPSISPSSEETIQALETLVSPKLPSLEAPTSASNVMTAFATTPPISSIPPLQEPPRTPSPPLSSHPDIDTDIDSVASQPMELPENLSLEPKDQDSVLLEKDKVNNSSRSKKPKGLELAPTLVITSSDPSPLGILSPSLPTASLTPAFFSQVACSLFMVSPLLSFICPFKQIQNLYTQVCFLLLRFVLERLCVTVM
# How it was run: as §1
# ETV2 = target: T9, ETV2 (Homo sapiens, UniProt O00321 1-342); settings: protein: recombinant; tags: N-terminal GST; dsDNA, one strand shown
# T9 sequence: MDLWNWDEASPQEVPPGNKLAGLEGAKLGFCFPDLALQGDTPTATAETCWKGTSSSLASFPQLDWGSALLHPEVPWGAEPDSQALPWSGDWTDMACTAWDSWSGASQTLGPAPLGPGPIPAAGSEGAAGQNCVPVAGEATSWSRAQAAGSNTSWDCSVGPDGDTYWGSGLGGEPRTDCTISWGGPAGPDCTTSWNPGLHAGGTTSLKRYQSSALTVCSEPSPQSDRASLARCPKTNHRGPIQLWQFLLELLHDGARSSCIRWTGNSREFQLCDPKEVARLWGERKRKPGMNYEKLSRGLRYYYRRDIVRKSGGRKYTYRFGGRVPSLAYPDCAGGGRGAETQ
# How it was run: as §1
# ELF3 = target: T10, ELF3 (Homo sapiens, UniProt P78545 1-371); settings: protein: recombinant; tags: N-terminal GST; dsDNA, one strand shown
# T10 sequence: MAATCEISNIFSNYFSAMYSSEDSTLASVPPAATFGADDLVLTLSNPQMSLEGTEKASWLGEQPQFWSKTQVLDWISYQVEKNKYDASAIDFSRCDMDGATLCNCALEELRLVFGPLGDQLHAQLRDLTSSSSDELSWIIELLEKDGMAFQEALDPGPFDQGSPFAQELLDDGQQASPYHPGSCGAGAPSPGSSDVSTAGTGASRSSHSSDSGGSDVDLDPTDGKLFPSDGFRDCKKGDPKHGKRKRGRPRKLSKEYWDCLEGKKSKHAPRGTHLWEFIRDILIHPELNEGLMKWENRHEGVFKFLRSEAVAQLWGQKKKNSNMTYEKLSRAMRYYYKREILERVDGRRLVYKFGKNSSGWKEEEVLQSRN
# How it was run: as §1
# CRX = CRX (Homo sapiens, UniProt O43186 1-299); settings: protein: recombinant; tags: N-terminal GST; dsDNA, one strand shown
# Chain of CRX (O43186 whole entry): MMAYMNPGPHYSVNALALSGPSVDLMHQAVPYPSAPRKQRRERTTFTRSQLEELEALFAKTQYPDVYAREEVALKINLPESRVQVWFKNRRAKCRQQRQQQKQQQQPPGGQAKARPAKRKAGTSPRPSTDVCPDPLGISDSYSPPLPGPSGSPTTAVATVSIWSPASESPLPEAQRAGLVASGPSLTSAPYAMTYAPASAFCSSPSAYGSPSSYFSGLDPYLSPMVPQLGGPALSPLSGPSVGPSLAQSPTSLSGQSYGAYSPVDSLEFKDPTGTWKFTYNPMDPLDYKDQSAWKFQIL
# How it was run: as §1
# ETV1 = ETV1 (Homo sapiens, UniProt P50549 1-477); settings: protein: recombinant; tags: N-terminal GST; dsDNA, one strand shown
# Chain of ETV1 (P50549 whole entry): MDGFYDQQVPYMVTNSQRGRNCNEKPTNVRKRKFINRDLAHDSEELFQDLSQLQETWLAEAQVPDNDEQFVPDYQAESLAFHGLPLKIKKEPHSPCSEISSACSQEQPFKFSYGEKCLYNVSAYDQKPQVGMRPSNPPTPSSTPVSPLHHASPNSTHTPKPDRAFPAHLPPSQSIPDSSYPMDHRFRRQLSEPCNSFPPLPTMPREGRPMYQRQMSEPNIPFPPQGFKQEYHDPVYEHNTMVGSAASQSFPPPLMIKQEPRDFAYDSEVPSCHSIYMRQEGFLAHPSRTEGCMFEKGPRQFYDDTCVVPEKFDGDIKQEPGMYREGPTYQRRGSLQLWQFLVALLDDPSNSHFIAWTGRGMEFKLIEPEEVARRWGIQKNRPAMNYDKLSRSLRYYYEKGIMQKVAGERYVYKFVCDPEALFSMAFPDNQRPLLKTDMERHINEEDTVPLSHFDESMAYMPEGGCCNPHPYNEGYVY
# How it was run: as §1
sequence,measurement,setting,value
CCGAGC,binding signal,FLI1,"1.17 fold enrichment (6-mer frequency, TF over GST control)"
same,binding signal,ELK1,"1.25 fold enrichment (6-mer frequency, TF over GST control)"
same,binding signal,GABPA,"1.2 fold enrichment (6-mer frequency, TF over GST control)"
same,binding signal,ERG,"1.11 fold enrichment (6-mer frequency, TF over GST control)"
same,binding signal,ELF1,"1.15 fold enrichment (6-mer frequency, TF over GST control)"
same,binding signal,EHF,"1.12 fold enrichment (6-mer frequency, TF over GST control)"
same,binding signal,SPI1,"1.12 fold enrichment (6-mer frequency, TF over GST control)"
same,binding signal,SPIB,"1.19 fold enrichment (6-mer frequency, TF over GST control)"
same,binding signal,FEV,"1.18 fold enrichment (6-mer frequency, TF over GST control)"
same,binding signal,ETV5,"1.14 fold enrichment (6-mer frequency, TF over GST control)"
same,binding signal,HSF1,"1.13 fold enrichment (6-mer frequency, TF over GST control)"
same,binding signal,SPIC,"1.26 fold enrichment (6-mer frequency, TF over GST control)"
same,binding signal,ELF4,"1.09 fold enrichment (6-mer frequency, TF over GST control)"
same,binding signal,ELK4,"1.09 fold enrichment (6-mer frequency, TF over GST control)"
same,binding signal,ETV2,"1.35 fold enrichment (6-mer frequency, TF over GST control)"
same,binding signal,ELF3,"1.23 fold enrichment (6-mer frequency, TF over GST control)"
same,binding signal,CRX,"1.01 fold enrichment (6-mer frequency, TF over GST control)"
same,binding signal,ETV1,"1.02 fold enrichment (6-mer frequency, TF over GST control)"
